Activity calls are given as the source filed them. How the source made its calls: active means hit-call score of the fitted dose curve at least 0.9, where 1 is the maximum; inactive means score below 0.9.
Tests used:
[1] = BSK_hDFCGF_SRB: Viability Assessment in the BioMAP Diversity Plus: hDFCGF Assay (AID 2283061); conditions: primary human foreskin fibroblasts;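 further: cells exposed to compound for 24 h before the read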
Summary of the method: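 Viability was read as total protein: after 10% TCA fixation, wells were stained with 0.1% sulforhodamine B and read at 560 nm. Primary human foreskin fibroblasts were dosed for 24 h, with bidirectional fitting versus DMSO.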

[2] = read-out: TIMP metallopeptidase inhibitor 1 (TIMP1), TIMP1 (gene 7076); assay: BSK_hDFCGF_TIMP1: BioMAP Diversity Plus: hDFCGF Assay for TIMP metallopeptidase inhibitor 1 (TIMP1) Biomarker Activity (AID 2283062); conditions: primary human foreskin fibroblasts; actives raise or lower the signal
Summary of the method: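 TIMP-1 measured by ELISA 24 h after chemical dosing of primary human skin fibroblasts, with gain or loss fitted relative to DMSO. Parallel SRB staining (560 nm) monitored overt cytotoxicity.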

[3] = read-out: Monokine induced gamma interferon (MIG), CXCL9 (gene 4283); assay: BSK_hDFCGF_MIG: BioMAP Diversity Plus: hDFCGF Assay for Monokine induced gamma interferon (MIG) Biomarker Activity (AID 2283063); conditions: primary human foreskin fibroblasts; actives raise or lower the signal
Summary of the method: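 Human primary foreskin fibroblasts in the hDFCGF system, exposed to test chemical for 24 h; MIG measured by ELISA. Bidirectional curve fitting against DMSO negative control as activity baseline.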

[4] = read-out: Matrix Metallopeptidase 1 (MMP1), MMP1 (gene 4312); assay: BSK_hDFCGF_MMP1: BioMAP Diversity Plus: hDFCGF Assay for Matrix Metallopeptidase 1 (MMP1) Biomarker Activity (AID 2283064); conditions: primary human foreskin fibroblasts; actives raise or lower the signal
Summary of the method: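 Primary human foreskin fibroblasts in the hDFCGF system were dosed with test chemical, and MMP1 was measured by ELISA 24 h later. Values come from bidirectional curve fitting against the DMSO baseline.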

[5] = read-out: Vascular cell adhesion molecule 1 (VCAM1), VCAM1 (gene 7412); assay: BSK_hDFCGF_VCAM1: BioMAP Diversity Plus: hDFCGF Assay for Vascular cell adhesion molecule 1 (VCAM1) Biomarker Activity (AID 2283065); conditions: primary human foreskin fibroblasts; actives raise or lower the signal
Summary of the method: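 ELISA readout of VCAM-1 on human dermal fibroblast primary cultures, 24 h after chemical exposure. Gain or loss of signal fitted in both directions against DMSO baseline.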

[6] = read-out: Plasminogen activator inhibitor-1 (PAI1), SERPINE1 (gene 5054); assay: BSK_hDFCGF_PAI1: BioMAP Diversity Plus: hDFCGF Assay for Plasminogen activator inhibitor-1 (PAI1) Biomarker Activity (AID 2283066); conditions: primary human foreskin fibroblasts; actives raise or lower the signal
Summary of the method: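 Human foreskin fibroblast primary cells, 24 h chemical exposure; PAI-1 measured by ELISA. Bidirectional fitting relative to DMSO; parallel cultures stained with SRB for total protein to flag overt cytotoxicity.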

[7] = read-out: Intercellular Adhesion Molecule 1 (ICAM1), ICAM1 (gene 3383); assay: BSK_KF3CT_ICAM1: BioMAP Diversity Plus: KF3CT Assay for Intercellular Adhesion Molecule 1 (ICAM1) Biomarker Activity (AID 2283067); conditions: primary human keratinocytes with fibroblasts; actives raise or lower the signal
Summary of the method: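 Cell-surface ICAM-1 was measured by ELISA 24 h after dosing primary human skin keratinocytes co-cultured with fibroblasts. Parallel SRB staining tracked overt cytotoxicity. Gain or loss of signal was fitted relative to DMSO.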

[8] = read-out: Interferon-gamma inducible Protein 10 (IP10), CXCL10 (gene 3627); assay: BSK_KF3CT_IP10: BioMAP Diversity Plus: KF3CT Assay for Interferon-gamma inducible Protein 10 (IP10) Biomarker Activity (AID 2283068); conditions: primary human keratinocytes with fibroblasts; actives raise or lower the signal
Summary of the method: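 KF3CT co-culture (keratinocytes + foreskin fibroblasts), 24 h compound, IP-10 by ELISA; bidirectional fit vs DMSO baseline.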

[9] = BSK_KF3CT_SRB: Viability Assessment in the BioMAP Diversity Plus: KF3CT Assay (AID 2283069); conditions: primary human keratinocytes with fibroblasts;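 further: total protein by sulforhodamine B staining as a cytotoxicity measure; read 24 h after compound addition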
Summary of the method: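 Human primary keratinocyte plus foreskin fibroblast co-culture exposed to chemicals for 24 h. Total protein measured by 0.1% sulforhodamine B staining after 10% TCA fixation, read at 560 nm; bidirectional fitting versus DMSO baseline.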

[10] = read-out: Interleukin-1 alpha (IL1a), IL1A (gene 3552); assay: BSK_KF3CT_IL1a: BioMAP Diversity Plus: KF3CT Assay for Interleukin-1 alpha (IL1a) Biomarker Activity (AID 2283070); conditions: primary human keratinocytes with fibroblasts; actives raise or lower the signal
Summary of the method: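 Human keratinocyte plus foreskin fibroblast primary co-culture, sampled 24 h after chemical dosing. IL-1a measured by ELISA; responses fitted bidirectionally against DMSO baseline (negative control), so gain or loss of signal both count.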

[11] = read-out: TIMP metallopeptidase inhibitor 2 (TIMP2), TIMP2 (gene 7077); assay: BSK_KF3CT_TIMP2: BioMAP Diversity Plus: KF3CT Assay for TIMP metallopeptidase inhibitor 2 (TIMP2) Biomarker Activity (AID 2283071); conditions: primary human keratinocytes with fibroblasts; actives raise or lower the signal
Summary of the method: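 Co-culture of human primary keratinocytes and foreskin fibroblasts, measured 24 h after chemical dosing. TIMP-2 quantified by ELISA and fitted in both directions relative to DMSO. Cytotoxicity checked in parallel cultures by SRB total-protein staining.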

[12] = read-out: Transforming growth factor beta 1 (TGFb1), TGFB1 (gene 7040); assay: BSK_KF3CT_TGFb1: BioMAP Diversity Plus: KF3CT Assay for Transforming growth factor beta 1 (TGFb1) Biomarker Activity (AID 2283072); conditions: primary human keratinocytes with fibroblasts; actives raise or lower the signal
Summary of the method: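 Human keratinocyte/foreskin fibroblast co-culture; TGF-b1 measured by ELISA 24 h after dosing, fitted bidirectionally versus DMSO. Cytotoxicity checked in parallel cultures by total protein (SRB staining, 560 nm).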

[13] = read-out: C-C motif chemokine 2 (Homo sapiens) (UniProt P13500); assay: BSK_KF3CT_MCP1: BioMAP Diversity Plus: KF3CT Assay for Monocyte Chemoattractant Protein 1 (MCP1/CCL2) Biomarker Activity (AID 2283073); conditions: primary human keratinocytes with fibroblasts; actives raise or lower the signal
Summary of the method: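 ELISA read-out of MCP-1, 24 h post-dose, in primary human skin keratinocytes co-cultured with fibroblasts. Parallel SRB staining monitors cytotoxicity; changes fitted both directions relative to DMSO.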

[14] = read-out: Matrix Metallopeptidase 9 (MMP9), MMP9 (gene 4318); assay: BSK_KF3CT_MMP9: BioMAP Diversity Plus: KF3CT Assay for Matrix Metallopeptidase 9 (MMP9) Biomarker Activity (AID 2283074); conditions: primary human keratinocytes with fibroblasts; actives raise or lower the signal
Summary of the method: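 Keratinocyte plus foreskin fibroblast human primary skin co-culture was dosed with chemical and MMP-9 was quantified by ELISA 24 h later. Bidirectional curve fitting used DMSO as negative control and activity baseline.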

[15] = read-out: urokinase plasminogen activator (uPA), PLAU (gene 5328); assay: BSK_KF3CT_uPA: BioMAP Diversity Plus: KF3CT Assay for urokinase plasminogen activator (uPA) Biomarker Activity (AID 2283075); conditions: primary human keratinocytes with fibroblasts; actives raise or lower the signal
Summary of the method: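 Human keratinocyte plus foreskin fibroblast primary co-culture exposed to chemical for 24 h. uPA levels were quantified by ELISA, and activity was fitted bidirectionally against a DMSO negative-control baseline.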

CD40, CD40 (gene 958) = assay: BSK_LPS_CD40: BioMAP Diversity Plus: LPS Assay for CD40 Biomarker Activity (AID 2283076); conditions: primary human HUVEC with PBMC; actives raise or lower the signal
Summary of the method: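 In the LPS system of human endothelial cells with peripheral blood mononuclear cells, CD40 levels were read by ELISA 24 h post-treatment. Signal changes in either direction were fitted against the DMSO baseline, with parallel SRB protein staining.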

[16] = read-out: E-selectin (Homo sapiens) (UniProt P16581); assay: BSK_LPS_Eselectin: BioMAP Diversity Plus: LPS Assay for Eselectin Biomarker Activity (AID 2283077); conditions: primary human HUVEC with PBMC; actives raise or lower the signal
Summary of the method: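 E-selectin ELISA on LPS-stimulated endothelial cell/PBMC co-cultures, read 24 h post-treatment; gains and losses fitted against DMSO. Parallel SRB staining (0.1% SRB after 10% TCA fixation, 560 nm) flags overt cytotoxicity.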

[17] = read-out: Interleukin-8 (IL8), CXCL8 (gene 3576); assay: BSK_LPS_IL8: BioMAP Diversity Plus: LPS Assay for Interleukin-8 (IL8) Biomarker Activity (AID 2283078); conditions: primary human HUVEC with PBMC; actives raise or lower the signal
Summary of the method: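 ELISA read-out of IL-8 after 24 h chemical treatment of LPS-activated endothelial/PBMC human primary co-cultures. Changes either up or down relative to DMSO; overt cytotoxicity checked by sulforhodamine B staining in parallel wells.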

[18] = BSK_LPS_SRB: Viability Assessment in the BioMAP Diversity Plus: LPS Assay (AID 2283079); conditions: primary human HUVEC with PBMC;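 further: total protein by sulforhodamine B absorbance as a cytotoxicity measure; measured one day after compound addition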
Summary of the method: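 SRB viability endpoint: cells fixed with 10% TCA, stained with 0.1% SRB, read at 560 nm, 24 h post-dose. HUVEC/PBMC co-culture; signal change in either direction scored relative to DMSO.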

[19] = read-out: Interleukin-1 alpha (IL1a), IL1A (gene 3552); assay: BSK_LPS_IL1a: BioMAP Diversity Plus: LPS Assay for Interleukin-1 alpha (IL1a) Biomarker Activity (AID 2283080); conditions: primary human HUVEC with PBMC; actives raise or lower the signal
Summary of the method: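 Readout is IL-1a level by ELISA, 24 h post-dose, fitted as gain or loss relative to DMSO. System: LPS-activated human primary co-culture of vascular endothelium and peripheral blood mononuclear cells, with parallel SRB total-protein cytotoxicity.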

Measured: AC50

E-selectin (Homo sapiens), sequence (P16581 whole entry, looked up): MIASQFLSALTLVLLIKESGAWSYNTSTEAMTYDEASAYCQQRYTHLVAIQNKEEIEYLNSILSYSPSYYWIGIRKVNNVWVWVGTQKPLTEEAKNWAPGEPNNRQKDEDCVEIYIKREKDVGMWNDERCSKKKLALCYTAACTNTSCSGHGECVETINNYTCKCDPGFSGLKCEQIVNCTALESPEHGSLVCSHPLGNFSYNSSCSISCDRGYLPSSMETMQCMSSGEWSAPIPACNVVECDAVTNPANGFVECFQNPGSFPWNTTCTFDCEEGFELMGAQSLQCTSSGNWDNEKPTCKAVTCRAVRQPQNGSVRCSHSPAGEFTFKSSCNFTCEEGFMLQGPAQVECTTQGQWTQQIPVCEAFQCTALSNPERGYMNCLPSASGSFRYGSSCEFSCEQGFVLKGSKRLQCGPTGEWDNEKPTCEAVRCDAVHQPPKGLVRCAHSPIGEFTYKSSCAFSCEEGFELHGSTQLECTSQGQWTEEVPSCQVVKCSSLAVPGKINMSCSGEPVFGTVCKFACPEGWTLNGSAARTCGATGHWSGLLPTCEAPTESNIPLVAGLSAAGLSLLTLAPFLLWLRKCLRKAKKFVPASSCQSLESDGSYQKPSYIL

C=CCCCCCCCCCCCC
inactive: all assays above

CSc1ccc(Oc2ccc(S(N)(=O)=O)cc2CN(C)C)cc1C
inactive: all assays above

CC(C)NCC(O)c1ccc(O)c(O)c1 (stereo not given)
inactive: all assays above

CCCCC(CC)CO (stereo not given)
inactive: all assays above

C/C=C/c1ccc(OC)cc1
inactive: all assays above

CCCCC(CC)COP(=O)(OCC(CC)CCCC)OCC(CC)CCCC (stereo not given)
active: [17] 5.39 µM
inactive: all other assays above

S=c1[nH]c2ccccc2s1
inactive: all assays above

Reference: PubChem BioAssay (EPA / NIEHS)
